# PP1 counter – blocks human PP1-alpha phosphatase, a PP5 counter-screen | inhibition, % at 6.7 µM | P62136 | purified PP1alpha, OMFP fluorescence | 320,000 compounds, 0.9% hits;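 active means inhibition above the mean inhibition of all tested compounds plus 3 SD, computed separately for each screening campaign, cut at about 15% in these data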
# Target sequence (P62136 whole entry, looked up): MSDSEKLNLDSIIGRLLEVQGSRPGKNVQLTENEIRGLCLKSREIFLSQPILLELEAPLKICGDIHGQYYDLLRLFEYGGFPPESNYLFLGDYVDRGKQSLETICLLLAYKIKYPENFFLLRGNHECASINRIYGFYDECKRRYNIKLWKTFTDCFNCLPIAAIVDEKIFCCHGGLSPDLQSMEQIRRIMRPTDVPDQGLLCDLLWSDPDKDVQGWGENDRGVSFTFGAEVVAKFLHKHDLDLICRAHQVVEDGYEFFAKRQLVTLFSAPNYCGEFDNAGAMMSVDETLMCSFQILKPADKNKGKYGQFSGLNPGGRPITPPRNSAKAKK
# HIF activator – HIF pathway transcriptional activation | U2OS HRE-luciferase reporter, luminescence; normalized: DMSO 0%, desferrioxamine 100% | activation, % at 7.5 µM (by protocol) | 300,000 compounds, 0.32% hits;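 active means mean activation of at least 10% of the iron chelator positive control signal, with at least half of replicates also reaching 10%; inconclusive means mean and replicate majority disagree about reaching 10%; inactive means mean and most replicates under 10%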
# PP5 primary – PP5 (human) phosphatase inhibition | AID 1987 | P53041 | 320,000 compounds, 0.18% hits | purified PP5c, OMFP substrate fluorescence | inhibition, % at 6.7 µM;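 active means inhibition above the campaign's mean inhibition across all tested compounds plus 3 SD, cut at about 9.5% in these data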;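 further: 0% = DMSO only and 100% = 100 µM cantharidin control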
# Dyrk1A ADPGlo – blocks rat Dyrk1A kinase activity. AID 504441. 310,000 compounds, 0.43% hits. inhibition, % at 12.5 µM. Q63470. ADP-Glo luminescence, NFATc1 peptide; in the data active means inhibition above about 50%;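 further: plate controls were vehicle with enzyme for no effect and no enzyme for full effect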
# STK33 inh – human STK33 kinase inhibition; purified STK33, MBP phosphorylation, ADP-Glo luminescence; 320,000 compounds, 0.073% hits; inhibition, % at 10 µM; Q9BYT3;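 active means inhibition at or above 25%, using the most active replicate where run in duplicate; inactive means inhibition below 25%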
# ADP-Glo artifact – interferes with ADP-Glo luciferase readout without Dyrk1A. ADP-Glo luciferase artifact assay, no Dyrk1A, luminescence. shares compounds with Dyrk1A ADPGlo. 1,300 tested, under 10 active. AC50, µM (titrated, usually from 12 µM), without a hit: at the top dose activity change, negative = inhibition. AID 588348;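 active means fitted half-maximal dose AC50 no more than ten times the top valid tested dose, with luminescence dropping as dose rises; inconclusive means poor fit, or flat fit with 30 to 70% inhibition; inactive means the rest, signal increases included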
# An asterisk follows results filed as active; ? = inconclusive; / = no result shown. Sampled rows, rich in hits. Any-hit rate of the full collection: about 1.5%.
SMILES,PP1 counter,HIF activator,PP5 primary,Dyrk1A ADPGlo,STK33 inh,ADP-Glo artifact
Nc1c(C(=O)O)ccc2c1C(=O)c1ccccc1C2=O,1.0,0.3,1.0,88.4*,52.3*,7.5%
COc1ccc2c(C#N)c3ccccn3c2c1,-2.6,2.0,0.3,72.2*,3.5,9.4%
O=C1NC(=S)S/C1=C/c1ccc(OC(=O)c2ccco2)cc1,11.5,0.3,5.1,70.8*,3.0,9.7%
COc1cc(C2C(=O)c3ccccc3C2=O)ccc1O,-2.1,-8.9,1.7,69.3*,20.4,8.9%
O=C(Nc1ccc(OCC(F)(F)C(F)F)c(C(F)(F)F)c1)c1ccc(Cl)cc1,4.7,3.6,6.1,2.2,0.2,/
O=C1c2ccccc2C(=O)c2[nH]cnc21,/,-1.8,/,56.5*,2.1,7.3%
COc1cccc(CN(C(=O)Cn2nnc(-c3ccccc3F)n2)C(C(=O)NC(C)(C)C)c2ccncc2)c1 (stereo not drawn),-1.9,-0.3,2.7,3.2,0.8,/
CSC1=NSC2=NC(=O)/C(=C/c3coc4ccc(O)cc4c3=O)C(=N)N12,0.2,-0.1,-7.8,86.9*,8.2,11.9%
N#Cc1nc(-c2ccccc2Cl)oc1NCC1CCCO1 (stereo not drawn),-1.7,0.4,1.7,60.0*,-0.4,12.0%
O=C(O)c1cc(N/N=C/c2c(O)ccc3ccccc23)ccc1Cl,-0.3,1.8,2.3,73.5*,43.5*,8.4%
COc1ccc2cc(-c3cccnc3)ncc2c1,-2.2,/,1.5,68.3*,4.0,12.3%
CCc1cc(-c2[nH]ncc2-c2ccc3c(c2)OCO3)c(O)cc1O,3.3,0.4,9.3,52.4*,4.8,6.3%
Cc1ccc(S(=O)(=O)N2CCN(C(=O)CCC(=O)Nc3ccc(F)cc3F)CC2)cc1,/,/,/,-5.6,0.4,/
COc1ccc2c(Cl)c(C(N)=O)sc2c1,-2.5,1.6,1.4,84.0*,3.1,8.5%
O=C(Cc1ccccc1F)Nc1cc(S(=O)(=O)N2CCOCC2)ccc1N1CCCC1,/,/,/,/,0.0,/
CCC1NC(C(=O)O)Cc2c1[nH]c1ccccc21 (stereo not drawn),-4.1,0.2,2.6,50.2*,2.6,7.9%
CCOC(=O)N1CCN(C(=O)CNC(=O)c2ccc(Br)o2)CC1,/,0.5,/,3.9,-1.5,/
CC(C)c1ccc(C(C)NCCS(=O)(=O)c2ccc(Cl)cc2)cc1 (stereo not drawn),0.1,0.0,2.0,0.9,-0.5,/
COc1ccc(-c2[nH]ncc2-c2ccc3c(c2)OCCO3)c(O)c1,-1.5,2.7,1.6,60.4*,6.1,2.2%
O=C(Nc1ccccc1Cl)c1csc(-c2cccnc2)n1,0.5,2.2,1.7,74.9*,7.9,11.4%
Cc1c(C)n(Cc2ccccc2)c2ccc(C(=O)OCCN(C)C)cc12,0.7,0.9,3.3,2.5,-0.5,/
NC1=NC(=O)/C(=C\c2ccc(-c3ccc(Cl)cc3)o2)S1,2.4,1.3,2.3,58.3*,0.1,7.4%
COc1ccc(OC)c(C2=CC(=O)C[C@H](c3ccc4c(c3)OCO4)C2)c1,-4.9,/,1.2,14.1,-0.4,/
Cn1c(-c2ccccc2)c(C=O)c2ccccc21,-3.3,0.5,-0.9,77.5*,1.0,6.8%
CC(=O)N1C(=O)c2cccc3cccc(c23)C(=O)N1C(C)=O,-1.6,-0.4,1.3,/,1.0,/
SMILES,PP1 counter,HIF activator,PP5 primary,Dyrk1A ADPGlo,STK33 inh,ADP-Glo artifact
O=C(NCc1cccnc1)c1ccccc1NS(=O)(=O)c1ccc(Br)cc1,/,/,/,-4.2,0.1,/
CCOCCCNC(=O)/C(C#N)=C/c1cc(Br)c(O)c(Br)c1,/,3.3,/,54.7*,/,11.4%
Nc1nc(Nc2cccc(F)c2)nc2ccccc12,-0.9,6.2,3.6,74.4*,6.1,1.4%
COc1cc(/C=C2/C(=N)N3C(SC)=NSC3=NC2=O)ccc1OC(=O)c1ccco1,-3.9,0.6,0.1,57.6*,7.5,10.8%
COC(=O)c1ccc2c(c1O)C(=O)c1ccccc1C2=O,-5.8,0.8,1.9,6.5,1.5,/
O=c1c(OC2OC(CO)C(O)C(O)C2OC2OC(CO)C(O)C(O)C2O)c(-c2ccc(O)cc2)oc2cc(O)cc(O)c12 (stereo not drawn),-8.1,/,3.3,23.4,3.2,/
O=c1cc(-c2ccccc2Cl)oc2c([N+](=O)[O-])c(O)cc(O)c12,1.6,3.6,-1.9,82.8*,1.9,11.6%
CCOc1cc(/C=C2/SC(=S)NC2=O)ccc1OC(=O)c1ccco1,9.6,1.6,2.0,22.0,0.4,/
O=C1SC(c2ccccc2)=C/C1=C\N1CCCCC1,-0.3,0.1,0.5,68.2*,2.3,7.9%
CCCCN(C(=O)CSCC(=O)Nc1ccc(OC)cc1)c1c(N)n(CC(C)C)c(=O)[nH]c1=O,/,/,/,-0.4,/,/
